# Bioassay records from PubChem.
# Sampled rows, rich in hits. Any-hit rate of the full collection: about 12%.
# Sfp inh = qHTS Assay for Inhibitors of Bacillus subtilis Sfp phosphopantetheinyl transferase (PPTase); AID 1490, 2009; hit rate 3.5% among 310,000; Biochemical Sfp PPTase activity, qHTS; Potency, µM, for the others: largest response in the series, negative = inhibition, most hits filed as inhibitors;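 further: the enzyme is Sfp with the accession as filed and its product quenches rhodamine fluorescence; 0% = enzyme reaction without inhibitor and -100% = no enzyme wells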
#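 Fluorescence-quenching assay: 15 nM Sfp-PPTase preincubated 15 min at room temperature with compound, then 5 uM rhodamine-CoA and 12.5 uM BHQ-2-labelled YbbR peptide added. Fluorescence (ex 525/em 598 nm) read at start and after 30 min; difference gives rate.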
# JMJD2A Tudor inh = qHTS Assay for Inhibitors of JMJD2A-Tudor Domain | AlphaScreen JMJD2A-Tudor / H3K4me3 peptide binding | Potency, µM (doses to about 114 µM), for the others: at the top dose activity change, negative = inhibition, most hits filed as inhibitors | hit rate 4.4% among 390,000 | AID 504339, 2011; further: on the % scale 0 is the no-effect control and ±100 the full control effect; nearly all actives have a fitted effect of over 50% in size
# BAZ2B block = qHTS Assay for Inhibitors of BAZ2B | hit rate 4.4% among 360,000 | Bromodomain adjacent to zinc finger domain protein 2B (Homo sapiens), Q9UIF8 | AlphaScreen BAZ2B-H3K14Ac peptide displacement | AID 504333, 2011 | Potency, µM (titrated, usually from 114 µM), without a hit: at the highest dose activity change, negative = inhibition, usual class: inhibitors; further: on the % scale 0 is the no-effect control and ±100 the full control effect; nearly all actives have a fitted effect of over 60% in size
#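 Inhibition is scored as reduced AlphaScreen emission. The BAZ2B/b-H3(5-23)K14Ac complex (50 nM each) in PBS pH 7.4, 0.01% Tween-20 meets compound (up to 110 uM) for 30 min at RT before bead addition.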
# HP1b binding inh = HTS for Inhibitors of HP1-beta Chromodomain Interactions with Methylated Histone Tails; Potency, µM (doses to about 114 µM), without a hit: top-dose activity change, negative = inhibition, usual class: inhibitors; Chromobox protein homolog 1 (Homo sapiens), P83916; hit rate 0.56% among 390,000; AlphaScreen HP1-beta / biotin-H3K9me3 peptide binding; further: nearly all actives have a fitted effect of over 70% in size
# Target sequence (P83916 whole entry, looked up): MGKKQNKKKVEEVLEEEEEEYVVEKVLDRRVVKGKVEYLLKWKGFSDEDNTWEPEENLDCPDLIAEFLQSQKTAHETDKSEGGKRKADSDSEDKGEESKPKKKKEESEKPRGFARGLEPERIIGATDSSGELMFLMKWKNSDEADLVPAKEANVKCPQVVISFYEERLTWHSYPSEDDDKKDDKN
#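 AlphaScreen: HP1-beta (50 nM) preformed 30 min with biotin-H3(1-18)K9me3 peptide (50 nM) in PBS pH 7.4, 0.01% Tween-20. Compound added for 30 min at RT, then streptavidin donor/nickel chelate acceptor beads (10 ug/mL) for 30 min.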
# G9a inh = qHTS Assay for Inhibitors of Histone Lysine Methyltransferase G9a. hit rate 8.8% among 350,000. Potency, µM (titrated, usually from 102 µM), for inactives: at the top dose activity, negative = inhibition, usual class: inhibitors. Histone-lysine N-methyltransferase EHMT2 (Homo sapiens), Q96KQ7. G9a H3K9 monomethylation, AlphaScreen, 2 h; further: on the % scale 0 is the no-effect control and ±100 the full control effect; nearly all actives have a fitted effect of over 75% in size
# Target sequence (Q96KQ7 913-1193 limits assumed): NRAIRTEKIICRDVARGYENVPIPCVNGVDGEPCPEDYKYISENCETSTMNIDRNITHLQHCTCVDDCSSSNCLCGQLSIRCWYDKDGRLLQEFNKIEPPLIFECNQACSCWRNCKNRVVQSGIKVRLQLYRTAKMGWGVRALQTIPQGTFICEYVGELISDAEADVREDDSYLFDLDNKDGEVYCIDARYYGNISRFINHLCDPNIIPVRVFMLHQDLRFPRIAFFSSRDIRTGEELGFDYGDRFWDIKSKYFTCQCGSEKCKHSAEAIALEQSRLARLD
#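 Enzyme 20 nM + cpd, 15 min RT; add b-H3K9 pep 500 nM / SAM 20 uM; 2 h RT; anti-H3K9me1 Ab 0.5 ug/mL + SA donor / anti-rabbit acceptor beads 20 ug/mL each, 10 min; AlphaScreen read.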
# An asterisk follows results filed as active; ? = inconclusive; / = no result shown; [ ] = another dose, or the depositor's remark. The call rests on the fitted dose curve; in most records, active means well fitted curve in the direction sought with a large enough effect; inconclusive means small, poorly fitted or top-dose-only effect, or another doubt; inactive means no such curve, though single readings can be large; an effect the other way counts as inactive or inconclusive. Potency means the concentration at half of the fitted maximal effect.
SMILES,Sfp inh,JMJD2A Tudor inh,BAZ2B block,HP1b binding inh,G9a inh
Cc1cccnc1-n1c(-c2ccco2)nc2ccccc2c1=O,0.5%,13.0%,-6.0%,21.6%,50.1µM*
c1ccc2c(c1)Nc1ccccc1S2,3.6%,?,12.6µM*,?,12.6µM*
CN1C(=O)NC(=O)C2(Cc3ccccc3N3CCOCC32)C1=O (stereo not drawn),-1.3%,-1.5%,2.8%,4.5%,-1.4%[59 µM]
O[C@@H]1CCCN2C[C@@H](O)[C@@H](O)C12 (stereo partly drawn),17.1%,/,/,/,38.9%[59 µM]
O=c1cccc2n1CC1CC2CN(CCO)C1 (stereo not drawn),17.1%,/,/,/,/
C[Se]C[C@@H](N)C(=O)O,/,20µM*,?,-3.7%,3.98µM*
Cc1ccnc(-n2c(C)cc(C=C3C(=O)N(C)C(=S)N(C)C3=O)c2C)c1,50.1µM*,?,?,?,31.6µM*
Cc1cc(C)cc(-n2c(C)cc(/C=C3\C(=O)NC(=O)N(C)C3=O)c2C)c1,-1.2%,0.4%[57.1 µM],0.6%,29.9%,0.1%[59 µM]
CCN1C(=O)NC(=O)/C(=C/c2cc(C)n(-c3sc(C)c(C)c3C#N)c2C)C1=O,15.8µM*,?,-15.9%,?,-33.2%[59 µM]
CCN(CC)CCNC(=O)c1c(O)c2ccccc2n(Cc2ccccc2)c1=O,1.6%,79.4µM*,-37.0%,-7.7%,?
Cc1cccc(OCCn2cccc2/C=C2/C(=O)NC(=O)N(Cc3ccco3)C2=O)c1,56.2µM*,-29.4%,44.7µM*,20.4%,/
CCc1ccc(N2C(=O)NC(=O)/C(=C/c3cccn3CCOc3ccc(C)cc3)C2=O)cc1,0.3%,-4.2%,?,35.8%,21.9%[59 µM]
C[C@@]12CC(c3ccoc3)OC(=O)C1CC[C@@]1(C)C2C2C=C[C@@]1(O)C(=O)O2 (stereo partly drawn),15.0%,/,/,/,/
CC(C)C[C@H](NC(=O)[C@@H](N)Cc1ccccc1)C(=O)N[C@@H](Cc1ccccc1)C(=O)N[C@@H](CCC(N)=O)C(=O)N1CCC[C@H]1C(=O)N[C@@H](CCC(N)=O)C(=O)N[C@@H](CCCN=C(N)N)C(=O)N[C@@H](Cc1ccccc1)C(N)=O,33.0%,/,/,/,/
Cc1ccc(NC(=O)COC(=O)/C=C/c2ccco2)cc1S(=O)(=O)N(C)C,44.7µM*,?,?,-32.1%,14.1µM*
Cc1cccc(N=C2c3cc([N+](=O)[O-])ccc3-c3c2cc([N+](=O)[O-])cc3[N+](=O)[O-])c1,/,3.55µM*,/,2.82µM*,/
C[C@@H]1C[C@H]2OC(=O)C3(CO3)[C@H]2[C@H](O)[C@]2(C)C(=O)C3OC3[C@@H]12 (stereo partly drawn),7.5%,/,6.2%,/,11.0%[59 µM]
O=C(NC1CCCCC1)Oc1cc2oc(=O)sc2cc1Cl,3.55µM*,-26.6%,-27.0%,39.0%,39.8µM*
CN(C(=O)Cc1ccc(Cl)c(Cl)c1)[C@H](CN1CCCC1)c1ccccc1,-2.2%,/,/,/,?
CCOC(=O)C1CCN(/C=C2/C(=O)NC(=S)N(c3ccccc3F)C2=O)CC1,-8.8%,0.7%,-9.8%,12.8%,/
CC(C)c1ccc(N2C(=O)NC(=O)/C(=C\C=C\c3ccco3)C2=O)cc1,-18.1%,?,-27.1%,1.3%,?
Cc1ccc(-n2nc(C)c3c2NC(=O)CSC3c2ccc3c(c2)OCO3)cc1 (stereo not drawn),56.2µM*,?,/,?,?
C=C1C(O)C2OC3(CCC(/C=C/C(C)C4CC(C)=CC5(OC(CC(C)(O)C(=O)O)CCC5O)O4)O3)CCC2OC1C(O)CC(C)C1OC2(CCCCO2)CCC1C (stereo not drawn),11.3%,/,/,/,27.0%[2.33 µM]
CCC1CN2CCc3cc(OC)c(OC)cc3C2CC1CC1NCCc2cc(OC)c(OC)cc21 (stereo not drawn),11.1%,/,/,/,-36.0%[2.33 µM]
C[C@]12CCC3C(CC[C@]4(O)C[C@@H](O)CC[C@]34C=O)[C@@]1(O)CC[C@@H]2C1=CC(=O)OC1 (stereo partly drawn),5.4%,/,/,/,/
SMILES,Sfp inh,JMJD2A Tudor inh,BAZ2B block,HP1b binding inh,G9a inh
CC1=NN(c2ccccc2)C(=O)C1=C(C)C,6.9%,-19.0%,?,50.1%,?
COc1ccc(CN2C(=O)NC(=O)/C(=C\c3ccco3)C2=O)cc1,70.8µM*,44.7µM*,28.2µM*,?,28.2µM*
Cc1ccc(N2C(=O)NC(=O)/C(=C/c3cnc(-c4ccccc4)nc3)C2=O)cc1C,?,79.4µM*,-1.9%,-16.0%,10µM*
O=C(COc1ccc(Cl)cc1)N1CCN(Cc2ccccc2)CC1,2.5%,-4.8%,-4.7%,21.3%,5.4%[59 µM]
COc1ccc(/C=C2/C(=O)NC(=O)N(C3CCCCC3)C2=O)cc1CSc1ccccn1,56.2µM*,/,?,/,?
c1ccc([Se]c2c(-c3ccccc3)[se]c3ccccc23)cc1,0.9%,/,/,/,84.6%[59 µM]
COc1ccc(NC(=O)N2CCC3(CC2)CCN(C(=O)Oc2ccccc2)CC3)cc1,12.2%,/,/,/,12.8%[12.7 µM]
CC[C@H](Oc1ccc(Cl)cc1)C(=O)OC1C[C@H]2CC[C@@H](C1)N2C (stereo partly drawn),-0.7%,/,/,/,/
COc1cc(Cn2c(=O)oc3ccc(C)cc32)ccc1OC(C)C,5.2%,-0.8%[57.1 µM],22.3%,90.2%,12.8%[59 µM]
C=C/C(=C/C(=O)C[C@H](C)C[C@@H](C)CC[C@H](O)[C@H](C)C(=O)C[C@@H](O)[C@H](C)[C@@H](C)OC(=O)C[C@@H](O)C1=C(C)C(=O)OC1=O)CC,-9.4%,/,/,/,-42.2%[2.33 µM]
Cn1c(=O)oc2cc(S(=O)(=O)N3CCc4ccccc43)ccc21,14.2%,0.7%[11.4 µM],-38.8%,79.8%,33.6%
CCOP(=O)(Cc1cc(C(=O)CC)c(C)o1)OCC,?,9.4%,-5.1%,54.8%,8.91µM*
CC(C)(C)C1CCc2onc(C(=O)O)c2C1 (stereo not drawn),22.9%,-4.9%,-19.1%,42.4%,0.3%
Nc1nonc1C(=O)N/N=C/c1ccc([N+](=O)[O-])o1,-28.0%,?,56.2µM*,?,50.1µM*
Cc1ccc(/C=C2\C(=O)NC(=S)N(c3ccc(F)cc3)C2=O)s1,-2.7%,-34.0%,44.7µM*,11.0%,6.31µM*
